Source: PubChem BioAssay (NCATS)
Inconclusive results are not listed. The source made the active and inactive calls. Calls come from the whole dose curve; as a rule, active = well fitted inhibition curve with a large enough effect; inconclusive = small, poorly fitted or top-dose-only effect; inactive = flat fitted curve, though single readings scatter.

Assays:
[1] = tested on: CRL-7250; experiment: Cytotoxic Profiling of Annotated Libraries Using Quantitative High-Throughput Screening (AID 1296008); settings: Five cell lines viability, CellTiter-Glo ATP luminescence, 48-72 h; max response: stronger effect = lower value; for max response: % is set by controls: 0 for no effect and ±100 for the full control effect
Procedure, shortened: (§1)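 Cells exposed to compounds for 48 or 72 hr at 37 degrees Celsius. Viability read as ATP-coupled luminescence with CellTiter-Glo after 10 min at room temperature.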

[2] = tested on: HEK293; experiment: as above; settings: Five cell lines viability, CellTiter-Glo ATP luminescence, 48-72 h; max response: stronger effect = lower value
Procedure, shortened: as §1

[3] = tested on: HaCat; experiment: as above; settings: Five cell lines viability, CellTiter-Glo ATP luminescence, 48-72 h; max response: stronger effect = lower value
Procedure, shortened: as §1

[4] = tested on: KB-3-1; experiment: as above; settings: Five cell lines viability, CellTiter-Glo ATP luminescence, 48-72 h; max response: stronger effect = lower value
Procedure, shortened: as §1

[5] = tested on: NIH3T3; experiment: as above; settings: Five cell lines viability, CellTiter-Glo ATP luminescence, 48-72 h; max response: stronger effect = lower value
Procedure, shortened: as §1

[6] = tested on: HACAT; experiment: qHTS assay to identify novel small-molecules to repurpose for Merkel cell carcinoma treatment (AID 1296009); settings: MCC and control cell lines, CellTiter-Glo viability, 72 h; at 44.8 µM (top of the series) unless noted
Procedure, shortened: (§2)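 Cells were treated for 72 hr at 37 degree celsius with compounds in 8- or 11-point dose response. Viability was read by CellTiter-Glo luminescence, normalized to no-cell (cytotoxicity) and DMSO controls.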

[7] = tested on: NIH3T3; experiment: as above; settings: MCC and control cell lines, CellTiter-Glo viability, 72 h; at 44.8 µM (top of the series) unless noted
Procedure, shortened: as §2

Measured: max response
Note: nearly all actives have a fitted effect of over 60% in size.

COC(=O)C1=CO[C@@H](O[C@@H]2O[C@H](CO[C@@H]3O[C@H](CO)[C@@H](O)[C@H](O)[C@H]3O)[C@@H](O)[C@H](O)[C@H]2O)[C@@H]2C(CO)=CC[C@H]12
inactive: [1] -2.64% | [2] 1.28% | [3] | [4] | [5] | [6] inactive [at 17.4 µM] | [7] inactive [at 17.4 µM]

COc1cc(C)c(C(=O)NC2C(C)OC(OC3CCC(C)C4C3C=C(C)C3/C(C)=C\CC/C(C)=C/C5(C)C=C(C(=O)O)C(C)CC56OC(=O)/C(=C(\O)C34C)C6=O)C(O)C2(C)O)c(O)c1 (stereo not drawn)
inactive: [1] -0.565% | [2] -0.938% | [3] | [4] -0.929% | [5] | [6] inactive [at 9.27 µM] | [7] inactive [at 9.27 µM]

C[C@H]1CC[C@H]2[C@@H](C=C[C@@](C)(O)[C@]2(C)C(=O)CCO)C1
inactive: [1] | [2] 4.9% | [3] | [4] 5.8% | [5] | [6] | [7]

CC(C)Oc1ccc(-c2nc(-c3cccc4c3CCC4NCCC(=O)O)no2)cc1C#N (stereo not drawn)
inactive: [1] 0.795% | [2] -10.1% | [3] | [4] 8.29% | [5] | [6] | [7]

COc1cc(CC2COC(c3ccc(OC4OC(CO)C(O)C(O)C4O)c(OC)c3)C2CO)ccc1O (stereo not drawn)
inactive: [1] | [2] 0.464% | [3] | [4] | [5] | [6] inactive [at 17.4 µM] | [7] inactive [at 17.4 µM]

OC[C@@]1(O)CO[C@H](OC[C@H]2O[C@@H](OC(CCCCc3ccc(O)cc3)CCc3ccc(O)cc3)[C@H](O[C@H]3OC[C@](O)(CO)[C@H]3O)[C@@H](O)[C@@H]2O)[C@@H]1O (stereo partly drawn)
inactive: [1] -11.2% | [2] -13.7% | [3] | [4] 2.31% | [5] | [6] inactive [at 17.4 µM] | [7] inactive [at 17.4 µM]

CC(=O)OC1C(O)/C(C)=C\C2C(OC(=O)c3ccccc3)C(C)CC2(OC(C)=O)C(OC(C)=O)C(C)/C=C/C(C)(C)C1OC(C)=O (stereo not drawn)
inactive: [1] -1.02% | [2] -2.9% | [3] | [4] 7.33% | [5] | [6] inactive [at 17.4 µM] | [7] inactive [at 17.4 µM]

CC(C)C1(O)C=C2C(=O)CC3C(C)(C(=O)O)CCCC3(C)C2CC1 (stereo not drawn)
inactive: [1] 3.97% | [2] 0.541% | [3] | [4] -0.238% | [5] | [6] | [7]

COc1ccc(N2CCN(CCCNC(=O)Cn3c(=O)c4cccn4c4c(C)ccnc43)CC2)cc1
inactive: [1] -6.16% | [2] -13.3% | [3] | [4] 6.93% | [5] | [6] | [7]

CC(O)C(O)/C=C/C=C/C(=O)O[C@@H]1C=C(C(=O)O)[C@](O)(CO)[C@@]2(C)CCCC(C)(C)[C@H]12 (stereo partly drawn)
inactive: [1] -15.6% | [2] -10.2% | [3] | [4] 4.17% | [5] | [6] inactive [at 17.4 µM] | [7] inactive [at 17.4 µM]

Cn1c2ccc(NC(=O)c3ccccc3)cc2c(=O)n2nc(C(=O)O)cc12
inactive: [1] | [2] -1.26% | [3] | [4] 0.84% | [5] | [6] inactive [at 17.4 µM] | [7] inactive [at 17.4 µM]

C[C@H]1CC[C@@]2(OC1)O[C@H]1CC3C4CC[C@H]5C[C@@H](O[C@@H]6O[C@H](CO)[C@H](O[C@@H]7O[C@H](CO)[C@@H](O)[C@H](O[C@@H]8OC[C@@H](O)[C@H](O)[C@H]8O)[C@H]7O[C@@H]7O[C@H](CO)[C@@H](O)[C@H](O)[C@H]7O)[C@H](O)[C@H]6O)[C@H](O)C[C@]5(C)C4=CC(=O)[C@]3(C)[C@H]1[C@@H]2C (stereo partly drawn)
inactive: [1] -0.886% | [2] 3.61% | [3] | [4] | [5] | [6] inactive [at 9.27 µM] | [7] inactive [at 9.27 µM]

CC1(C)CC[C@]2(C(=O)O[C@@H]3O[C@H](CO)[C@@H](O)[C@H](O)[C@H]3O)CC[C@]3(C)C(=CCC4[C@@]5(C)C[C@H](O)[C@H](O[C@@H]6OC[C@@H](O)[C@H](O)[C@H]6O)[C@@](C)(CO)C5CC[C@]43C)C2C1 (stereo partly drawn)
inactive: [1] -3.53% | [2] -6.93% | [3] | [4] 9.53% | [5] | [6] inactive [at 9.27 µM] | [7] inactive [at 9.27 µM]

C=C(C(=O)O)C1CC(OC(=O)CC(C)CC)C2(C)CCCC(=C)C2C1 (stereo not drawn)
inactive: [1] 4.7% | [2] 4.07% | [3] | [4] 2.84% | [5] | [6] | [7]

C/C=C1\[C@H](O[C@@H]2O[C@H](CO)[C@@H](O)[C@H](O)[C@H]2O)OC=C(C(=O)O)[C@H]1CC(=O)OCCc1ccc(O)cc1
inactive: [1] -6.03% | [2] -5.51% | [3] | [4] -0.266% | [5] | [6] inactive [at 17.4 µM] | [7] inactive [at 17.4 µM]

CC(C)=CCC/C(C)=C/CO[C@@H]1O[C@H](CO[C@@H]2OC[C@](O)(CO)[C@H]2O)[C@@H](O)[C@H](O)[C@H]1O
inactive: [1] 2.57% | [2] -12.6% | [3] | [4] | [5] | [6] inactive [at 17.4 µM] | [7] inactive [at 17.4 µM]

CC1(O)CC(O)C2C(C(=O)O)=COC(OC3OC(CO)C(O)C(O)C3OC(=O)/C=C/c3ccc(O)cc3)C21 (stereo not drawn)
inactive: [1] 2.15% | [2] 1.1% | [3] | [4] 6.91% | [5] | [6] inactive [at 17.4 µM] | [7] inactive [at 17.4 µM]

O=C(O)C[C@H]1CCC(=O)[C@@H]1C/C=C\CCO
inactive: [1] | [2] 0.813% | [3] | [4] 0.282% | [5] | [6] | [7]

CC1(C)CCC2(C(=O)O)CCC3(C)C(=CCC4C5(C)CCC(O)C(C)(CO)C5C(O)CC43C)C2C1 (stereo not drawn)
inactive: [1] -7.98% | [2] 4.6% | [3] | [4] 4.19% | [5] | [6] inactive [at 17.4 µM] | [7] inactive [at 17.4 µM]

CC(C)=CCc1cc(O[C@@H]2O[C@H](CO[C@@H]3OC[C@](O)(CO)[C@H]3O)[C@@H](O)[C@H](O)[C@H]2O)ccc1O
inactive: [1] -4.68% | [2] 1.91% | [3] | [4] | [5] | [6] inactive [at 17.4 µM] | [7] inactive [at 17.4 µM]

C[C@@H](NC(=O)c1cc(C(=O)N[C@@H](Cc2ccccc2)[C@H](O)CNC2CC2)cc(N(C)S(C)(=O)=O)c1)c1ccccc1
inactive: [1] 2.97% | [2] -6.18% | [3] | [4] -1.48% | [5] | [6] | [7]

O=C(O)c1cccc(C(=O)CCC2OC(n3cnc4c(=O)[nH]cnc43)C(O)C2O)c1 (stereo not drawn)
inactive: [1] | [2] -2.52% | [3] | [4] 3.59% | [5] | [6] inactive [at 17.4 µM] | [7] inactive [at 17.4 µM]

CC1OC(OC2CCC3(C)C(CCC4(C)C3C=CC35OCC6(CCC(C)(C)CC63)CCC45C)C2(C)CO)C(OC2OC(CO)C(O)C(O)C2O)C(O)C1OC1OC(CO)C(O)C(O)C1O (stereo not drawn)
inactive: [1] -0.103% | [2] -1.62% | [3] | [4] | [5] | [6] inactive [at 9.27 µM] | [7] inactive [at 9.27 µM]

Fc1ccc(-c2c3cccc(C(F)(F)F)c3nn2Cc2ccc(F)cc2Cl)cc1
inactive: [1] -3.03% | [2] 0.746% | [3] | [4] -3.04% | [5] | [6] | [7]

O=C(O)CC1CCC(c2ccc(NC(=O)c3nnc(Nc4ccc(F)c(F)c4)o3)cc2)CC1 (stereo not drawn)
inactive: [1] 1.15% | [2] 1.04% | [3] | [4] | [5] | [6] | [7]

COc1cc([C@H]2OC[C@](O)(Cc3ccc(O[C@@H]4O[C@H](CO)[C@@H](O)[C@H](O)[C@H]4O)c(OC)c3)[C@@H]2CO)ccc1O
inactive: [1] -8.35% | [2] 1.25% | [3] | [4] 0.848% | [5] | [6] inactive [at 17.4 µM] | [7] inactive [at 17.4 µM]

CC1(C)CCC2(C(=O)O)C(O)CC3(C)C(=CCC4C5(C)CCC(OC6OC(CO)C(O)C(O)C6OC6OC(CO)C(O)C(O)C6OC6OCC(O)(CO)C6O)C(C)(C)C5CCC43C)C2C1 (stereo not drawn)
inactive: [1] -4.69% | [2] -13.6% | [3] | [4] | [5] | [6] inactive [at 9.27 µM] | [7] inactive [at 9.27 µM]

CCNC(=O)C1CC(F)(c2ccc(CN3CCCC3)c(F)c2)C1 (stereo not drawn)
inactive: [1] | [2] -0.849% | [3] | [4] 3.84% | [5] | [6] | [7]

CC(=O)/C=C/C1C(C)CC(O[C@@H]2O[C@H](CO)[C@@H](O)[C@H](O)[C@H]2O)CC1(C)C (stereo partly drawn)
inactive: [1] | [2] 3.69% | [3] | [4] | [5] | [6] | [7]
